Assay outcomes: PubChem BioAssay, several laboratories
Most compounds without a hit are left out; they make up all but 3.9% or so of the library.
PLCb3 inh – human PLC-beta3 inhibitors, primary screen, biochemical, fluorescence. 1-phosphatidylinositol 4,5-bisphosphate phosphodiesterase beta-3 (Homo sapiens), Q01970. Purified PLC-beta3, fluorogenic substrate. inhibition, % at 12.2 µM. 0.18% of 370,000 active. AID 720704, 2013; in the data active = inhibition above about 11%;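 also: 0% = median of compound wells on plate and 100% = full blocker control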
AHR activator – AHR activators, primary screen, cell-based, luminescence, luciferase reporter, human; Aryl hydrocarbon receptor (Homo sapiens), P35869; AHR-responsive luciferase reporter cells; activation, % at 5 µM; 2.5% of 320,000 active; AID 2796, 2010; in the data active = activation above about 47%;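 also: 0% = vehicle wells and 100% = reference agonist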
Target sequence (P35869 whole entry, looked up): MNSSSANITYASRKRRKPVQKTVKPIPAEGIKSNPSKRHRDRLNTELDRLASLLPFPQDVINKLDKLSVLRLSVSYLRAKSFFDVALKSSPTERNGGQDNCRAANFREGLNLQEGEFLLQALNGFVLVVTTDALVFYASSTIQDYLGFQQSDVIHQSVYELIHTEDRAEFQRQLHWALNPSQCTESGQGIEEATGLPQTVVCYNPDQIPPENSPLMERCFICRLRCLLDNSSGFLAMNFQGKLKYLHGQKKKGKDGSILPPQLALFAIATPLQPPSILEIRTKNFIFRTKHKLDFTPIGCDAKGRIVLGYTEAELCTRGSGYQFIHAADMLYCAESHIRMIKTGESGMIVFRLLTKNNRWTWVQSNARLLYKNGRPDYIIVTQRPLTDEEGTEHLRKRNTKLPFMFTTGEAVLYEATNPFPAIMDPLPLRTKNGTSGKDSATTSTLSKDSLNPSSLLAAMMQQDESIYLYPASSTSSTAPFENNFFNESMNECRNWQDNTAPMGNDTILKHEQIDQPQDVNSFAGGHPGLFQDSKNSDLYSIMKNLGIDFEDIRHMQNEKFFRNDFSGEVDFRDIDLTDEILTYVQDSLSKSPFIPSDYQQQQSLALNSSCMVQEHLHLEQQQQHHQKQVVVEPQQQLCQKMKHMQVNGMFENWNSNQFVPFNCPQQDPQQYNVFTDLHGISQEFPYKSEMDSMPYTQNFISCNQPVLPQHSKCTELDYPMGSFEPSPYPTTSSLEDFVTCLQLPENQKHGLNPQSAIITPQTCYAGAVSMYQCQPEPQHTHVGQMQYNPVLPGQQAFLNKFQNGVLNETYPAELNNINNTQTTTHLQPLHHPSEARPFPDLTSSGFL
PLCg1 inh – PLC-gamma1 enzyme inhibitors, primary screen, biochemical, fluorescence, purified enzyme. 1-phosphatidylinositol 4,5-bisphosphate phosphodiesterase gamma-1 (Homo sapiens), P19174. fluorogenic substrate. inhibition, % at 12.2 µM. 0.84% of 370,000 active. AID 720700, 2013; in the data active = inhibition above about 9.5%
sPLA2-III inh – human group III sPLA2 inhibitors, primary screen, biochemical, QFRET, BODIPY PC-A2 liposome substrate; inhibition, % at 12.2 µM; 0.56% of 370,000 active; Group 3 secretory phospholipase A2 (Homo sapiens), Q9NZ20; QFRET BODIPY PC-A2 liposome hydrolysis, fluorescence;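 active = inhibition above mean plus 3 SD of compounds lying within the high and low control bounds, cut at about 19% in these data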;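 also: 0% = median of test compound wells and 100% = no enzyme DMSO wells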
HIF act – HIF pathway transcriptional activators, primary screen, cell-based, U2OS HRE-luciferase, luminescence | activation, % at 7.5 µM (by protocol) | 0.32% of 300,000 active | U2OS HRE-luciferase reporter; normalized: DMSO 0%, desferrioxamine 100%;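 active = mean activation of at least 10% of the iron chelator positive control signal, with at least half of replicates also reaching 10%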
Yeast superoxide – reduction of superoxide in aged yeast, primary screen, HTS; S. cerevisiae aged cells, superoxide DHE fluorescence; active compounds read low; superoxide response (% of plate mean), % at 10 µM; 0.18% of 330,000 active;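 active = superoxide response under a set limit, about three screen SD below normal, cut at about 65% in these data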;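 also: yeast aged for seven days with compound at 30 °C before DHE staining; 100% = average MFI of all compound-treated wells on the plate with controls excluded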
An asterisk follows results filed as active.

Results for Cc1cccc(NC(=O)COc2cccc3c2CCN(C)C3=O)c1C ?
PLCb3 inh: -7; AHR activator: 7; PLCg1 inh: -3; sPLA2-III inh: 2; HIF act: 9.8*; Yeast superoxide: 94

Results for N/C(=N\OC(=O)c1cccc([N+](=O)[O-])c1)c1cccnc1 ?
PLCb3 inh: 1; AHR activator: 114*; PLCg1 inh: 8; sPLA2-III inh: 3; HIF act: 2; Yeast superoxide: 94

How did CCOC(=O)c1cc(Cl)c2c(ccc3ccccc32)n1 do in these assays?
PLCb3 inh: -6; PLCg1 inh: -10; sPLA2-III inh: 2

Results for O=C(COC(=O)c1cncc(Br)c1)NCC12CC3CC(CC(C3)C1)C2 ?
PLCb3 inh: -3; PLCg1 inh: -6; sPLA2-III inh: -1

Results for FC(F)(F)COc1nc(OCC(F)(F)F)nc(N2CCN(c3ccccc3)CC2)n1 ?
PLCb3 inh: 1; AHR activator: -9; PLCg1 inh: 1; sPLA2-III inh: 1; Yeast superoxide: 91

How did Cc1ccc(NC(=O)CCCNC(=O)c2ccc(Cl)cc2)c(O)c1 do in these assays?
PLCb3 inh: -12; AHR activator: 60*; PLCg1 inh: -4; sPLA2-III inh: -6; HIF act: 3; Yeast superoxide: 97

What do the screens show for `Cc1nn(C)c(C(=O)Nc2ccc(Cl)c([N+](=O)[O-])c2)c1Cl`?
PLCb3 inh: -3; AHR activator: 48*; PLCg1 inh: -2; sPLA2-III inh: 2; HIF act: 0; Yeast superoxide: 101

What do the screens show for `CS(=O)(=O)N1Cc2ccccc2CC1C(=O)OCC(=O)NCCc1ccc(S(N)(=O)=O)cc1` (stereo not given)?
PLCb3 inh: 3; AHR activator: 3; PLCg1 inh: 1; sPLA2-III inh: 0; Yeast superoxide: 80

Results for CCC(=O)c1ccc(N2CCN(C(=O)c3ccc(Br)cc3)CC2)c(F)c1 ?
PLCb3 inh: 3; AHR activator: 2; PLCg1 inh: 5; sPLA2-III inh: 5; HIF act: 86*; Yeast superoxide: 88

Results for COc1ccc(N/C=C(\C#N)c2nc3ccccc3n2C)c(OC)c1 ?
PLCb3 inh: 0; AHR activator: 109*; PLCg1 inh: 1; sPLA2-III inh: 3; HIF act: 1; Yeast superoxide: 90

How did c1ccc(-c2cc3c(ccc4nonc43)nn2)cc1 do in these assays?
PLCb3 inh: 0; AHR activator: 48*; PLCg1 inh: -2; sPLA2-III inh: -2; HIF act: 3; Yeast superoxide: 107

How did COc1ccc(C(=O)N2CCCC(C(=O)O)C2)c2ccccc12 (stereo not given) do in these assays?
PLCb3 inh: -7; AHR activator: 3; PLCg1 inh: -3; sPLA2-III inh: -4; HIF act: 0; Yeast superoxide: 91

How did Brc1ccc(-c2csc(N3CCNCC3)n2)cc1 do in these assays?
PLCb3 inh: 1; PLCg1 inh: 3; sPLA2-III inh: 18

Results for Cc1cc(C)nc(N2CCCC(C(=O)Nc3ccc4c(c3)OCO4)C2)n1 (stereo not given) ?
PLCb3 inh: -7; AHR activator: 49*; PLCg1 inh: -1; sPLA2-III inh: 1; HIF act: 0; Yeast superoxide: 86

Results for COC(=O)[C@]12C[C@H](CC(=O)N3CCC(c4ccccc4)CC3)C(=O)N(CCc3ccc(OC)c(OC)c3)C1=C[C@H](COCc1ccccc1)O[C@@H]2C ?
PLCb3 inh: 1; PLCg1 inh: 4; sPLA2-III inh: -9

What do the screens show for `C/C(=N\Nc1nc2ccccc2[nH]1)c1cc2ccccc2o1`?
PLCb3 inh: -57; AHR activator: 54*; PLCg1 inh: -47; sPLA2-III inh: -4; HIF act: 2; Yeast superoxide: 91

Results for CCCCNC(=O)C[C@@H]1C[C@@]2(C(=O)OCC)CCCC=C2N(Cc2ccco2)C1=O ?
PLCb3 inh: 5; PLCg1 inh: 2; sPLA2-III inh: -1

Results for Cc1ccc2c(c1)C(CS(=O)(=O)NCC(C)C)NC2 (stereo not given) ?
PLCb3 inh: -7; PLCg1 inh: -8; sPLA2-III inh: 8

Results for CCNC(=S)N/N=C/c1c(Cl)cccc1Cl ?
PLCb3 inh: 0; AHR activator: 6; PLCg1 inh: 4; sPLA2-III inh: 7; HIF act: -1; Yeast superoxide: 103

How did C[C@@H](OC(=O)N1CCCCC1)[C@H]1O[C@]2(C)CCCC[C@H]1O2 do in these assays?
PLCb3 inh: 7; AHR activator: -2; PLCg1 inh: 11*; sPLA2-III inh: -1; Yeast superoxide: 85

What do the screens show for `COc1ccc(C(=O)C(=O)N2CCN(C(=O)c3ccccc3C(F)(F)F)CC2)cc1OC`?
PLCb3 inh: 1; PLCg1 inh: -1; sPLA2-III inh: 3

What do the screens show for `CCOc1cc(/C=N/NC(=O)c2c(-c3ccccc3)noc2C)ccc1O`?
PLCb3 inh: 1; AHR activator: 5; PLCg1 inh: 0; sPLA2-III inh: -4; HIF act: 100*; Yeast superoxide: 126

How did O=C(NCc1ccco1)c1cc(-c2ccccc2)on1 do in these assays?
PLCb3 inh: 1; AHR activator: 1; PLCg1 inh: 1; sPLA2-III inh: -6; HIF act: 12*; Yeast superoxide: 79

How did COc1cccc2sc(Nc3nc(-c4ccncc4)cs3)nc12 do in these assays?
PLCb3 inh: -65; AHR activator: 64*; PLCg1 inh: -31; sPLA2-III inh: -25; HIF act: 0; Yeast superoxide: 114

What do the screens show for `Cc1c(S(=O)(=O)N2CCOCC2)c(=O)n(C)c(=O)n1C`?
PLCb3 inh: -1; AHR activator: 0; PLCg1 inh: 1; sPLA2-III inh: 16; HIF act: 0; Yeast superoxide: 105

How did Cc1csc(NC(=O)Nc2cccc(Cl)c2)n1 do in these assays?
PLCb3 inh: 3; AHR activator: 23; PLCg1 inh: 3; sPLA2-III inh: -12; HIF act: 6; Yeast superoxide: 113

What do the screens show for `c1cc(Nc2ncnc3sccc23)cc(-c2nnc3n2CCCCC3)c1`?
PLCb3 inh: -10; AHR activator: 49*; PLCg1 inh: -4; sPLA2-III inh: 5; HIF act: 1; Yeast superoxide: 95

What do the screens show for `CCOc1ccccc1NC(=O)Cn1nnc(C(=O)NCc2ccco2)c1N`?
PLCb3 inh: -1; AHR activator: 64*; PLCg1 inh: 2; sPLA2-III inh: 1; HIF act: 2; Yeast superoxide: 96

How did CCOC(=O)c1cnn(-c2nc(-c3ccccc3)cs2)c1C(F)(F)F do in these assays?
PLCb3 inh: -100; AHR activator: -3; PLCg1 inh: -72; sPLA2-III inh: -4; HIF act: 0; Yeast superoxide: 122
